Data taken from PubChem BioAssay AID1578 (Sanford-Burnham Center for Chemical Genomics, 2009).
The campaign covered roughly 290,000 compounds. About 3,000 (1%) were called active. This excerpt belongs to a sample that is enriched for actives. Values without a mark were called inactive. No stated cut-off is given here; in the data, active means inhibition mostly above about 36% (no sharp cut-off); inactive means mostly below about 34%.

Experiment: inhibition of NOD1-driven NF-kB reporter – cell-based, luminescence, uHTS, primary screen (AID 1578);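 further: HEK-293T reporter cells stimulated with the NOD1 agonist gamma-tri-DAP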
Settings: NOD1-driven NF-kB luciferase reporter cells, at 4 µM, active compounds read high

Row | SMILES | inhibition
1 | CC(C)(C)NC(=O)CSc1nc2scc(-c3ccccc3)c2c(=O)[nH]1 | 25.7%
2 | COc1cc(/C=N/O)cc(Br)c1OC | 6.6%
3 | CC(=O)N1N=C(c2ccc(Cl)cc2)CC1c1ccc([N+](=O)[O-])cc1 (stereo unspecified) | -12.3%
4 | O=C1/C(=C\c2cccc(O)c2O)SC(=S)N1Cc1ccccc1 | -20.4%
5 | O=C(Nc1nc2ccc(F)cc2s1)c1cccs1 | -59.7%
6 | CC(C)N(CCCNC(=O)c1ccc(CS(=O)(=O)c2c(Cl)cccc2Cl)o1)Cc1ccccc1 | -4.4%
7 | O=C1C(Cl)=C(Nc2ccc3cn[nH]c3c2)C(=O)c2ccccc21 | 61.1% (active)
8 | CCOC(=O)CNC(=O)CSc1nnc(NC(=O)c2ccc(S(=O)(=O)N3CCOCC3)cc2)s1 | -3.6%
9 | O=[N+]([O-])c1ccc(S(=O)(=O)c2ccccc2)nc1 | 29%
10 | O=[N+]([O-])c1cccc(NC(=S)Nc2nc(-c3ccccc3Cl)cs2)c1 | 88.1% (active)
11 | COc1cccc(CNCc2ccc(OC)cc2OC)c1 | 3.1%
12 | N#C/C(=C\c1cccc([N+](=O)[O-])c1)c1nnc2n1CCCCC2 | 9%
13 | CC1=Nc2ccccc2/C1=C\c1sc(Nc2ccc(C)cc2)nc1O | 1.1%
14 | Oc1cccc(Nc2ncnc3ccccc23)c1 | 56% (active)
15 | Cc1nc2ncnn2c(N2CCN(C(=O)c3cccc(F)c3)CC2)c1Cc1ccccc1 | -1.9%
16 | O=C(NCc1ccccc1)c1cc[n+](CC(=O)c2cccs2)cc1 | 3.5%
17 | Clc1ccc(CSc2ncccn2)cc1 | -34.4%
18 | Cc1cc(N)c2ccccc2n1 | -45.9%
19 | Cn1c(=O)oc2cc(S(=O)(=O)NCCC(=O)N3CCN(c4ccccc4)CC3)ccc21 | -5.7%
20 | Cc1ccc(/C=C2/Sc3ccccc3N(CC(=O)NCC3CCCO3)C2=O)cc1 (stereo unspecified) | -4.1%
21 | COc1ccc(C(=O)N/C(=C\c2cccs2)C(=O)N2CCN(C)CC2)cc1OC | -14.2%
22 | Cc1nc2cc(NC(=O)c3ccc(Br)s3)ccc2s1 | -42.5%
23 | O=C(Nc1cccc(O)c1)c1ccc([N+](=O)[O-])cc1Cl | -22.7%

Row | SMILES | inhibition
24 | O=C(CN(C(=O)c1ccccc1Cl)N1C(=O)C2C3C=CC(C3)C2C1=O)c1cccs1 (stereo unspecified) | -17%
25 | Cc1ccc(C(=O)NC2CCc3ccccc3C2=O)cc1 (stereo unspecified) | -47.4%
26 | CC1CCC(C(=O)NC(C(=O)N2CCN(c3ccccn3)CC2)C(C)C)CC1 (stereo unspecified) | 68% (active)
27 | COc1ccccc1N=c1oc2c(OC)cccc2cc1C(=O)NCc1ccco1 | -182%
28 | O=C(O)CSCC(=O)N1CCN(S(=O)(=O)c2ccccc2)CC1 | -20.2%
29 | CC(CN1C(C)CCCC1C)OC(=O)c1ccc(Cl)cc1Cl (stereo unspecified) | -14.9%
30 | O=C(Nc1ccccc1)c1cn2ccccc2n1 | 1.1%
31 | Cc1cccc(N2CCN(c3nc4nonc4nc3N3CCSCC3)CC2)n1 | -22.4%
32 | CCOC(=S)SCc1cn2ccc(C)cc2n1 | 8.3%
33 | CCOC(=O)c1c(-c2ccccc2)csc1NC(=O)C(C)NCc1ccco1 (stereo unspecified) | 1.6%
34 | CS(=O)(=O)N1CCN(c2ccccc2NC(=O)c2ccc(-c3ccc(Br)cc3)o2)CC1 | -21.7%
35 | CCOc1ccc(OCc2ccc(C(=O)N/N=C(\C)c3ccccn3)cc2)cc1 | 91.6% (active)
36 | CCCC(=O)C1=C(O)C(C(=O)OC)C(C)(C)CC1=Nc1cccc([N+](=O)[O-])c1 (stereo unspecified) | -12.8%
37 | CCN(CC)c1c([N+](=O)[O-])c(=O)n(CC)c2ccccc12 | -5.5%
38 | O=C(/C=C/NCc1cccnc1)C(F)(F)C(F)(F)F | -53%
39 | Cc1ccsc1/C=N/N=C/c1sccc1C | 76.7% (active)
40 | O=C1C=C(NC2=CC3OC(c4ccccc4)OCC3OC2=O)CCC1 (stereo unspecified) | -24.3%
41 | COc1cc(/C=C2/C(=O)NN(c3ccccc3)C2=O)cc(Br)c1O | 15.4%
42 | COc1ccc2sc(NC(=O)CC(C)C)nc2c1 | -66.7%
43 | CCCC(=O)NC(=S)Nc1cccc(NC(=O)c2ccccc2Cl)c1 | -18.6%
44 | O=C1/C(=C\c2cc(Br)cc(Br)c2O)SC(=S)N1Cc1ccccc1 | 73.3% (active)
45 | N#CC(C(=O)c1ccccc1Cl)=C1SCCCS1 | -2.6%
46 | O=C(O)COc1ccccc1/C=N/NC(=O)c1cc(-c2ccccc2)nc2ccccc12 | -11.3%

Row | SMILES | inhibition
47 | Cc1ccc(CN(Cc2cc3cc(C)ccc3[nH]c2=O)C(=O)N2CCOCC2)cc1 | -1.5%
48 | CN(C)S(=O)(=O)c1cccc(NC(=S)N/N=C/c2cc(Br)ccc2O)c1 | -11.2%
49 | Cc1ccc2occ(/C=N/NC(=O)c3ccccc3Br)c(=O)c2c1 | 29.9%
50 | CCOc1ccc(/C=C/C(=O)C(C(N)=O)=C2SCCS2)cc1 | 8.8%
51 | S=C(NCc1ccccc1)Nc1cccc2cnccc12 | 41.4%
52 | COc1ccccc1NS(=O)(=O)c1cc(NC(=O)c2cc3ccccc3oc2=O)ccc1C | 42.3%
53 | O=C(O)CCc1[nH]c2ccccc2c1Sc1ccccc1 | 2.8%
54 | O=C(Nc1ccc2oc(-c3ccncc3)nc2c1)c1ccc([N+](=O)[O-])o1 | 22.8%
55 | O=C(O)/C=C/c1cccnc1 | -4.2%
56 | CC(C)C[C@H](N)c1nnc(SCc2ccc(Cl)cc2)o1 | 20.5% (active)
57 | Cc1c(/C=C/C(=O)c2cccs2)cnn1C | 20.7%
58 | COc1ccc(C=O)cc1OC(=O)N1CCOCC1 | -9.3%
59 | N#C/C(=C(/O)CCl)c1nc(-c2ccccc2)cs1 | -4.2%
60 | Cc1cc2cc(CCNC(=O)c3cccc([N+](=O)[O-])c3)c(=O)[nH]c2cc1C | 3.3%
61 | O=C(NC(=S)Nc1ccc2[nH]c(=O)[nH]c2c1)c1cc(Br)ccc1Cl | 47.4% (active)
62 | COc1ccc(C(=O)Nc2ccc3c(c2)C(=O)N(C)C3=O)cc1OC | -3.5%
63 | COc1ccc2c(c1)c(CC(=O)Nc1ccc(C)cc1)c(C)n2C(=O)c1ccc(Cl)cc1 | 24.5%
64 | CCSC1=N/C(=C\c2ccccc2)C(=O)N1c1ccc(OC)cc1 | 30.2%
65 | COc1cccc(CC(=O)N2CCC(CCC(=O)Nc3cccc(OC)c3)CC2)c1 | -3.8%
66 | CN1CCN(CC(=O)Nc2nnc(-c3cccs3)s2)CC1 | -26.2%
67 | Cc1ccc(NC(=O)c2cc3c(s2)CCCC3)cc1 | -69.9%
68 | O=C(N/N=C/c1ccncc1)c1cc2ccccc2cc1O | 11.3%
69 | O=C(NCC1CCCO1)c1ccc(S(=O)(=O)N2CCC(c3nc4ccc(Cl)cc4[nH]3)CC2)cc1 (stereo unspecified) | -25.9%

Row | SMILES | inhibition
70 | c1ccc(OCc2nc3c4c(ncn3n2)-c2ccccc2CC42CCCC2)cc1 | 19.6%
71 | CCOC(=O)c1ccc(NC(=O)Cn2cnc3cc(C)c(C)cc32)cc1 | 33% (active)
72 | CCOc1ccc(NC(=O)CC(NCc2ccccn2)C(=O)O)cc1 (stereo unspecified) | -2.9%
73 | O=C(CSc1nnc(Cn2nnc3ccccc32)o1)N(Cc1ccc(Cl)cc1)c1ccccc1 | 48.7% (active)
74 | C#CCn1cc(/C=N/NC(=O)c2cc3ccccc3o2)c2ccccc21 | -7.9%
75 | CC(C)Cn1c(=O)c(C(=O)Nc2ccccc2S(N)(=O)=O)c(O)c2ccccc21 | -2.7%
76 | C=CCn1c(C)cc(C2=NNC(=Nc3ccc(C)cc3)SC2)c1C | -66.7%
77 | CC(/C=C1\SC(=S)N(CC(=O)O)C1=O)=C\c1ccccc1 | -14.7%
78 | C/C(=N\NC(=O)c1cc2ccccc2cc1O)c1cccs1 | 5.7%
79 | COc1ccc(NC(=O)CN(C)C(=O)c2ccc3c(c2)S(=O)(=O)N=C2CCCCCN23)cc1 | -22%
80 | O=C(C[N+]1(CC#Cc2ccccc2)CCOCC1)c1ccccc1 | -26.9%
81 | Cc1c(Cl)c([N+](=O)[O-])nn1CCCC(=O)Nc1cccc(O)c1 | -0.3%
82 | CCOC(=O)NC1(C(F)(F)F)C(=O)N(Cc2ccccc2)C2=C1C(=O)CC(C)(C)C2 (stereo unspecified) | 0.2%
83 | Cn1ncc(N=Cc2ccccc2)c1C(N)=O | -13.3%
84 | Cc1n[nH]c(C)c1CCCCOc1ccc([N+](=O)[O-])cc1 | -1.4%
85 | CN(C)c1ccc(/C=C2\C(=N)N3N=C(CC(=O)N4CCCC4)SC3=NC2=O)cc1Br | -16.4%
86 | COc1cc(C=Nc2cccc(C)c2)c(O)c([N+](=O)[O-])c1 | -20.1%
87 | O=S(=O)(NCc1nc2ccccc2[nH]1)c1ccccc1 | -21.9%
88 | O=C(CCC(=O)NCCCc1ccccc1)NCCCc1ccccc1 | 80.7% (active)
89 | Fc1ccc(CSc2nnc3ccccn23)c(Cl)c1 | -35.7%
90 | CCOC(=O)NC(C(Cl)(Cl)Cl)S(=O)(=O)c1ccccc1 (stereo unspecified) | 5%
91 | COc1ccc(NC(=S)NC(NC(=O)C(C)C)C(Cl)(Cl)Cl)c([N+](=O)[O-])c1 (stereo unspecified) | 11.7%
